Only some compounds are listed: those with a hit (about 1.8% of all), similar ones and a draw of the others.
Gli-Sufu block: blocks Gli-Sufu signaling in a luciferase reporter; Sufu-KO-LIGHT fibroblasts, Gli luciferase reporter luminescence; inhibition, % at 5 µM; 0.74% of 340,000 active;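 active means inhibition above about 55%, limit read from the data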;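 further: 0% = DMSO-treated cells and 100% = wells with medium but no cells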
Jurkat NFkB inh: lowers PMA/ionomycin-induced NF-kB signal in Jurkat cells; 0.53% of 330,000 active; inhibition, % at 4 µM; PMA/ionomycin-induced NF-kB luciferase reporter, luminescence; in the data active means inhibition above about 50%
Beta apoptosis: beta cell apoptosis inhibition; 0.8% of 300,000 active; protection from apoptosis, % (test concentration not listed); INS-1E cytokine-induced death, ATP luminescence, 48 h; percent of positive-control rescue, neutral wells zero;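 active means Every replicate reaches about 75%, or at least half do and their mean reaches it too, limit read from the data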;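 further: 0% = cytokine-treated negative control wells and 100% = positive control rescue; higher means more ATP so stronger rescue from cytokine killing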
697 NFkB inh: inhibitors of the PMA/ionomycin-induced NF-kB reporter in 697 B cells. 697 B-cell NF-kB luciferase reporter, 16 h. inhibition, % at 4 µM. 0.33% of 330,000 active. AID 435022; in the data active means inhibition above about 35%
Jurkat NFkB conf: inhibitors of the PMA/ionomycin-induced NF-kB reporter in Jurkat cells, retest; 27% of 2,700 active; inhibition, % at 4 µM; shares compounds with Jurkat NFkB inh; Jurkat NF-kB luciferase, 16 h;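 active means inhibition reaching about 45% at 4 µM in either replicate, limit read from the data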;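 further: plate controls were PMA/ionomycin stimulated DMSO wells for no effect and unstimulated DMSO wells for full effect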
The depositor's hits bear a star; / = no result given.

SMILES	Gli-Sufu block	Jurkat NFkB inh	Beta apoptosis	697 NFkB inh	Jurkat NFkB conf
c1ccc(CSC2=NNC(c3ccccn3)S2)cc1 (configuration not stated)	3	71*	52	-19	1
COc1ccc(NC2=NC(=S)N(c3ccccc3C)C23CCCCC3)cc1	11	4	3	20	/
COc1ccc(C(=O)Nc2ccc3ccccc3c2)cc1OC	-45	-108	-3	-104	/
CCCCCCCCC[n+]1cccc2c3ccccc3ccc21	-1	71*	111*	-23	68*
CCOc1ccccc1C(=O)NCC(=O)NCC1CCCCC1	-14	-2	-9	4	/
O=C(NC1CCCCC1)c1ccc(-c2ccccc2[N+](=O)[O-])o1	/	-152	3	-175	-105
CCN(CC)S(=O)(=O)c1ccc(N2C(=O)Nc3ccccc3N2O)cc1	-1	-1	-2	26	/
COc1ccc(S(=O)(=O)n2nc(-c3cc(OC)c(OC)c(OC)c3)cc2N)cc1OC	7	4	2	10	/
COc1ccc(CN2C(=O)C(C)N(C(=O)c3c(F)cccc3F)c3ccccc32)cc1 (configuration not stated)	5	-13	2	-8	/
O=C(N/N=C/c1ccccn1)c1ccc(Cl)c(Cl)c1	/	70*	18	3	-2
CC(C)c1ccc(C(=O)N(c2ccccn2)C(C)c2ccco2)cc1 (configuration not stated)	-11	-165	-4	-46	-78
CN1/C(=C\C(=O)c2cccc([N+](=O)[O-])c2)Sc2ccccc21	-67	-175	58	-101	-1
CC1CCN(S(=O)(=O)c2ccc(N=NC3=C(O)CC(C)(C)CC3=O)cc2)CC1	-9	6	-8	10	/
COC(=O)CNc1cccc(C(F)(F)F)c1	-4	-4	0	-8	/
O=C(CCS(=O)(=O)c1ccc(Cl)cc1)Oc1ccc2c(c1)OCO2	3	-15	-4	1	/
COc1ccc(-c2c(-c3ccc(O)cc3O)n[nH]c2C(F)(F)F)cc1	4	7	-3	12	/
CNC1CCc2cc(OC)c(OC)c(OC)c2-c2ccc(SC)c(=O)cc21 (configuration not stated)	48	/	/	/	/
Fc1ccc(-c2cn3cc(C(F)(F)F)cc(Cl)c3n2)cc1	-124	-189	-1	-172	-146
O=[N+]([O-])c1ccc(-c2nc(C(Cl)Cl)c3ccccc3n2)cc1	35	97*	94*	-102	42
COc1ccc(Cl)cc1NC(=O)CN(C)CC(=O)Nc1ccccc1N1CCOCC1	9	63*	20	-28	43
Cc1cc(C)c(C(=O)NCC2CCCO2)c(C)c1C(=O)NCC1CCCO1 (configuration not stated)	-27	-7	-1	11	/
CCOC(=O)c1ccc(N/C=C\C(=O)c2cccc(OC)c2)cc1	-52	-29	-4	-65	/
C#CCOCCOCCOCCNc1nc(N2CCN(C(=O)CCCCCCCCCCNC(=O)[C@H](CCCCN)n3cc(C[C@@H](C)CC)nn3)CC2)nc(N2CCN(C(=O)CCCCCCCCCCNC(=O)[C@@H]([C@H](C)O)n3cc(C)nn3)CC2)n1	11	91*	99*	-41	0
CCOc1ccc(OCC)c(S(=O)(=O)n2cc(C)nc2CC)c1	5	2	10	4	/
COC(=O)C1CCCCN1C(=O)c1cc(COc2cccc3cnccc23)on1 (configuration not stated)	/	41	101*	-24	/
SMILES	Gli-Sufu block	Jurkat NFkB inh	Beta apoptosis	697 NFkB inh	Jurkat NFkB conf
COc1ccc(Cn2cnc3c(N)c(C)c(C)cc32)cc1	4	-8	-4	-7	/
CCOCCCNC(=S)NCCCNc1nc2cc3c(cc2cc1C#N)OCO3	-5	-13	/	18	/
CCOC(=O)c1sc(NC(=O)Nc2ccccc2)cc1C	-127	-171	16	-233	-139
CCN(CC)S(=O)(=O)c1cc(C(=O)Nc2cccnc2)ccc1Cl	-3	5	-3	19	/
Cc1ccc2[nH]c(C(=O)N/N=C/c3ccccc3C(=O)O)c(-c3ccccc3)c2c1	1	13	/	0	/
CSc1cnc2c(=O)[nH]c(=O)n(C)c2n1	-7	-10	2	2	/
CCN(CC)S(=O)(=O)c1cccc(NC(=O)/C=C/c2ccc([N+](=O)[O-])cc2)c1	-1	-4	3	-41	/
CCOC(=O)c1sc(C)c2c1NC(C)(c1cccs1)NC2=O (configuration not stated)	11	-1	2	-24	/
CC1(c2ccc(OC(F)F)cc2)NC(=O)N(CC(=O)NCCC2=CCCCC2)C1=O (configuration not stated)	-6	0	1	8	/
S=C(NCCCN1CCOCC1)N1CCN(c2nc(-c3ccccc3)cs2)CC1	19	-3	6	16	/

High-throughput results deposited in PubChem BioAssay by several laboratories.
